PubChem BioAssay (NCATS)
For part of these data: Entries with a potency or affinity are not part of this list. Calls of active or inactive are those of the source. No rule for the calls is given here.

Key:
[1] = Ebola virus entry assay, green fluorescence channel
[2] = Ebola virus entry assay, blue channel fluorescence
[3] = Ebola virus entry assay, ratio channel
[4] = Ebola virus entry assay, green channel fluorescence
[5] = Ebola virus entry assay, reporter ratio channel; Channel type: primary
[6] = Ebola virus entry assay, blue channel (ratio component)

Measured: efficacy
For efficacy in this document: 0% is about no effect.

COC(=O)[C@@H](N)Cc1ccc(O)c(O)c1
inactive: [1] -12% | [2] | [3] | [4] | [5] | [6]

C/C=C/c1ccc(O)c(OC)c1
inactive: [1] 19% | [2] | [3] | [4] | [5] | [6]

NC[C@H]1O[C@H](O[C@H]2[C@H](O)[C@@H](O[C@H]3O[C@H](CO)[C@@H](O)[C@H](N)[C@H]3O)[C@H](N)C[C@@H]2N)[C@H](N)[C@@H](O)[C@@H]1O
inactive: [1] -12.5% | [2] | [3] | [4] | [5] | [6]

Clc1ccccc1-c1nc(-c2ccncc2)no1
inactive: [1] -9.78% | [2] | [3] | [4] | [5] | [6]

Cc1ncc(CSSCc2cnc(C)c(O)c2CO)c(CO)c1O
inactive: [1] -36.5% | [2] | [3] | [4] | [5] | [6]

CCN(CC)CCN
inactive: [1] -14.9% | [2] | [3] | [4] | [5] | [6]

OC1C(O)C(O)C(O)C(O)C1O (stereo not drawn)
inactive: [1] 12.1% | [2] | [3] | [4] | [5] | [6]

CNc1c2c(nn1C)CCCC2
inactive: [1] -13.1% | [2] | [3] | [4] | [5] | [6]
